{"source": "PubChem BioAssay (NCATS)", "key": {"[1]": {"test": "AP1 Signaling Pathway (AID 357; active = well fitted curve in either direction with a large enough effect, not every such curve was filed as active)", "settings": "ME-180 AP-1-bla reporter, EGF-induced, beta-lactamase ratio, 5 h", "how_it_was_run": "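ME-180 cells with beta-lactamase reporter under AP-1 response element, stimulated with EC50 EGF; compounds tested in titration series, 5 h at 37 °C. CCF4 substrate added 2.5 h at room temperature; 460/530 nm emission ratio gave %activity and AC50.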"}, "[2]": {"target": "Cytochrome P450 1A2 (Homo sapiens) (UniProt P05177)", "sequence (P05177 whole entry, looked up)": "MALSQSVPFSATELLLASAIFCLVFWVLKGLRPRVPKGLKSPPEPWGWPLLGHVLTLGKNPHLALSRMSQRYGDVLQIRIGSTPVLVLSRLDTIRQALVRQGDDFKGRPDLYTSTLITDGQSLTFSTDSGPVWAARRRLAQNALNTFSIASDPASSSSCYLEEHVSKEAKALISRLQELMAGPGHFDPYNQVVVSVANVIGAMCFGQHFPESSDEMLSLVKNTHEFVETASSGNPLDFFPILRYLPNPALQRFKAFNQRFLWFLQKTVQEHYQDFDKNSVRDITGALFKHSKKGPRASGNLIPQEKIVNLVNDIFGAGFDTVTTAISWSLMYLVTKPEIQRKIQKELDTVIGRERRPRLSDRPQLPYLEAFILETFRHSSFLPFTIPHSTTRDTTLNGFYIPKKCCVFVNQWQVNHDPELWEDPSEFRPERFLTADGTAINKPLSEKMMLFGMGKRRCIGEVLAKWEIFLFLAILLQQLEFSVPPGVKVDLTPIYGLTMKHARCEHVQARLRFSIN", "test": "p450-cyp1a2 (AID 410; calls by dose curve)", "how_it_was_run": "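Human CYP1A2 (20nM) demethylated Luciferin-ME at its Km (100uM) in 100mM KPO4. After 10 min compound preincubation, NADPH regeneration ran the reaction 60 min at room temperature. Luciferin was read by luminescence, normalized to 57 uM furafylline.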"}, "[3]": {"test": "NFAT Signaling Pathway (AID 444; active = well fitted curve in either direction with a large enough effect, not every such curve was filed as active;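 also: carbachol stimulus at about its EC50 of 1 µM final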)", "settings": "Jurkat NFAT-bla M1, carbachol, beta-lactamase ratio, 5 h", "how_it_was_run": "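Jurkat cells carrying an NFAT-driven β-lactamase reporter and co-transfected muscarinic M1 receptor were treated with compound plus carbachol (1 uM final, an EC50 level) for 5 h at 37 °C. CCF4 loading followed for 1 h at RT; 460/530 nm ratio gave %activity.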"}, "[4]": {"test": "Stat Signaling Pathway (AID 446; active = well fitted curve in either direction with a large enough effect, not every such curve was filed as active;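 also: ME-180 cervical cancer cells given 40 pM IL-6 alongside compound; SIE-controlled beta-lactamase reporter measured as 460/530 nm FRET emission ratio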)", "settings": "ME-180 SIE beta-lactamase reporter, IL-6 stimulated, 5 h", "how_it_was_run": "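ME-180 SIE-bla cells; overnight plating; cpd + IL-6 40 pM, 5 h, 37 C; LiveBLAzer 2.5 h RT; 460/530 nm emission ratio. Normalized to 300 pM IL-6 and 125 nM JAK inhibitor controls.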"}, "[5]": {"target": "Glucocorticoid receptor (Homo sapiens) (UniProt P04150)", "sequence (P04150 whole entry, looked up, the tested form may be a part)": "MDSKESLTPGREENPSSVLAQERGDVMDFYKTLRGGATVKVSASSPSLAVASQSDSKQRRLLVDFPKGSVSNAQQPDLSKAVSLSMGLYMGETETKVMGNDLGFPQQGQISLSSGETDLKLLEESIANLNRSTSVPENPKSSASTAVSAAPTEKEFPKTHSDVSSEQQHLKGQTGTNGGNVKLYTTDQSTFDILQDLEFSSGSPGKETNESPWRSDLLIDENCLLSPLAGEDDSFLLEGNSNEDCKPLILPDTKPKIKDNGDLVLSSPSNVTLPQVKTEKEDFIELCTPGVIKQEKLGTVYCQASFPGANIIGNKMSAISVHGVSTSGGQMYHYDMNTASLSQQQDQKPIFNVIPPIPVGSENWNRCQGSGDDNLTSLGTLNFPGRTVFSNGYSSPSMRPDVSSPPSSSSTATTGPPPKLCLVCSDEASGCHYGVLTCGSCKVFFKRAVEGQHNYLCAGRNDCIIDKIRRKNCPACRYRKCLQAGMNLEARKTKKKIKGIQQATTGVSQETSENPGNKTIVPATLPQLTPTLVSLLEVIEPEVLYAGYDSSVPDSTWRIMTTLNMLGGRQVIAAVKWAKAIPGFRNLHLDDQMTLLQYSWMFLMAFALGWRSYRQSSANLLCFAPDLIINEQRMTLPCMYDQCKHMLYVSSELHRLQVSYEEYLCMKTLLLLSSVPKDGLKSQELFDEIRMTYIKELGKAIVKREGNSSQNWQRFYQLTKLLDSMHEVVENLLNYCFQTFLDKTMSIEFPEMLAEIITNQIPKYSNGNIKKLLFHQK", "test": "GR-EFC Redistribution (AID 451; calls by dose curve; also: potency is read from the fitted curve at half-maximal effect)", "settings": "CHO-K1 GR-EFC translocation, beta-gal luminescence, 2 h", "how_it_was_run": "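CHO-K1 cells stably expressing nuclear-localized β-gal enzyme acceptor and GR fused C-terminally to the enzyme donor fragment; ligand-driven nuclear translocation restores β-gal by complementation. Compounds titrated up to 46 uM final, 2 h at 37 °C; luminescence read.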"}, "[6]": {"target": "3',5'-cyclic-AMP phosphodiesterase 4B (Homo sapiens) (UniProt Q07343)", "sequence (Q07343 whole entry, looked up)": "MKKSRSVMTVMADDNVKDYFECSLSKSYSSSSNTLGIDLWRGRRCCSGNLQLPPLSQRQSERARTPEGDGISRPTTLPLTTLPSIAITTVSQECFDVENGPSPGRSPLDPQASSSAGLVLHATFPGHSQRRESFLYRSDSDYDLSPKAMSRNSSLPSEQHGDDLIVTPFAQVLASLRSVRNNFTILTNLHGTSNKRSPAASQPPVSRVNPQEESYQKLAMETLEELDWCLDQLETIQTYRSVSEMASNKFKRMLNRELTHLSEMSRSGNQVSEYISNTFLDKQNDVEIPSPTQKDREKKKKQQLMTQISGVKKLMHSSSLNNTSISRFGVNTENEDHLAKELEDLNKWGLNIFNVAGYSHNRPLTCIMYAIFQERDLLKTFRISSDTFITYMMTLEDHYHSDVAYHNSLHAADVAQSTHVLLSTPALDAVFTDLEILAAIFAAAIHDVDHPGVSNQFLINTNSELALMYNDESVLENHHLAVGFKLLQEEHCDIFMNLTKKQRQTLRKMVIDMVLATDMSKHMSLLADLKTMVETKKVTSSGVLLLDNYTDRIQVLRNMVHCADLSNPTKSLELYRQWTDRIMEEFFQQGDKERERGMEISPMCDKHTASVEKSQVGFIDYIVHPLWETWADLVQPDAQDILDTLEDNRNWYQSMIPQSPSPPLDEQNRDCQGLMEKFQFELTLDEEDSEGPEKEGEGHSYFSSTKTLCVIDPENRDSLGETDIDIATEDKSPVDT", "test": "qHTS Assay for Inhibitors of PDE-IV (AID 607; active = well fitted activation curve with a large enough effect in the main read-out, with a control signal flat, not every such curve was filed as active)", "how_it_was_run": "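ACTOne HEK293 cells carry a modified cAMP-gated CNG channel and express endogenous PDE4; plated 1000 cells/well, compounds up to 22.9 uM final. Membrane-potential dye fluorescence (ex 535/em 590) was read; parental cells received 10 uM forskolin + 100 uM RO 20-1724.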"}, "[7]": {"target": "Guanine nucleotide-binding protein G(i) subunit alpha-1 (Homo sapiens) (UniProt P63096)", "sequence (P63096 whole entry, looked up)": "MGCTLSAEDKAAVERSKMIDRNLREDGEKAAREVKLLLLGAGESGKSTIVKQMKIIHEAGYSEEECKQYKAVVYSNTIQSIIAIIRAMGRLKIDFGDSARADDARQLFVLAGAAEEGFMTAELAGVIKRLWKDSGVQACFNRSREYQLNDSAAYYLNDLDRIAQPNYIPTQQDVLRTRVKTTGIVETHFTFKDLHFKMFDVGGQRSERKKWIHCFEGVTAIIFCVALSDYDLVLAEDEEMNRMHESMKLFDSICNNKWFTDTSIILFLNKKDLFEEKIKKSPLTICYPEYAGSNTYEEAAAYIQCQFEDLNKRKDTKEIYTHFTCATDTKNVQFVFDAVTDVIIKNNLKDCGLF", "test": "qHTS Assay for Inhibitors of RGS12 GoLoco Motif Activity (Green Fluorophore) (AID 879);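 also: negative values mean loss of peptide binding seen as reduced polarization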", "how_it_was_run": "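Fluorescence polarization assay: 50 nM Gαi1 with 10 nM FITC-labeled RGS12 GoLoco peptide in 10 mM Tris pH 7.5, 150 mM NaCl, 0.1 mM GDP, 0.05% NP40, 10 min at room temperature with compound.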"}, "[8]": {"target": "Muscarinic acetylcholine receptor M1 (Rattus norvegicus) (UniProt P08482)", "sequence (P08482 whole entry, looked up)": "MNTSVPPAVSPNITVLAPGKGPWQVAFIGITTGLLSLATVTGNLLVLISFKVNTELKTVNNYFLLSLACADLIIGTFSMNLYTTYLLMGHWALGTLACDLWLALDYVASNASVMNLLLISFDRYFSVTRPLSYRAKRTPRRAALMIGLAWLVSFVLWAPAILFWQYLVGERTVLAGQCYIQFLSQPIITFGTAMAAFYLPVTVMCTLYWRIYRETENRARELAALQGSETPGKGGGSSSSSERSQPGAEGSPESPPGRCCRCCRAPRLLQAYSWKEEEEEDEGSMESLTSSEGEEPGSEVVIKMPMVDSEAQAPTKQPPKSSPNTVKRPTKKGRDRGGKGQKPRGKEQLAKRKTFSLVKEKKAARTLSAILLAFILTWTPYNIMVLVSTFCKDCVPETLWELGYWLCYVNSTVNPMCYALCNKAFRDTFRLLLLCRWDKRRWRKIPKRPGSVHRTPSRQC", "test": "qHTS Assay for Antagonists of Acetylcholine Muscarinic M1 Receptor: Measurement of IP-One Response (AID 944); also: nearly all actives have a fitted effect of over 75% in size", "how_it_was_run": "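CHO cells expressing rat M1 receptor, recovered overnight, were pre-incubated 10 min with compound, then stimulated 30 min with carbachol at EC80 (200 nM) in LiCl-containing buffer, pH 7.4. IP1 accumulation was read by HTRF (620/665 nm).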"}, "[9]": {"target": "Pyruvate kinase (Leishmania mexicana) (UniProt Q27686)", "sequence (Q27686 2-499 E452W)": "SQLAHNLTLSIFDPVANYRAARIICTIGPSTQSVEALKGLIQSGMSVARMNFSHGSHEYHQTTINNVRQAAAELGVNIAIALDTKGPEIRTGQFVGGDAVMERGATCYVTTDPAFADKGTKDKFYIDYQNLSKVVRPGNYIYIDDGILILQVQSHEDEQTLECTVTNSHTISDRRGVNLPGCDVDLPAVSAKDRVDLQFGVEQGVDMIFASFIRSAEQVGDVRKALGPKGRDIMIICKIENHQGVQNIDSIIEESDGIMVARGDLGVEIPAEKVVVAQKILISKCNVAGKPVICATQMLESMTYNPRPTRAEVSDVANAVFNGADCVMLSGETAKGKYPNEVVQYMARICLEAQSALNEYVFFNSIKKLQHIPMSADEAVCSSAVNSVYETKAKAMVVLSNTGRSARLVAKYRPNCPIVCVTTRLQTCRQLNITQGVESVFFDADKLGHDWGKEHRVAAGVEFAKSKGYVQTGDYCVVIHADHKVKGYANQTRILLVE", "test": "qHTS Validation Assay for Inhibitors of Leishmania Mexicana Pyruvate Kinase (AID 945)", "how_it_was_run": "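Eight-point qHTS titrations; enzyme 0.2 nM LmPYK (E451W mutant); substrates 0.5 mM PEP, 0.1 mM ADP; 7 mM MgCl2; 1 h room temperature; PKLight luminescence normalized to neutral control.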"}, "[10]": {"target": "Pyruvate kinase PKM (Homo sapiens) (UniProt P14618)", "sequence (P14618 whole entry, looked up)": "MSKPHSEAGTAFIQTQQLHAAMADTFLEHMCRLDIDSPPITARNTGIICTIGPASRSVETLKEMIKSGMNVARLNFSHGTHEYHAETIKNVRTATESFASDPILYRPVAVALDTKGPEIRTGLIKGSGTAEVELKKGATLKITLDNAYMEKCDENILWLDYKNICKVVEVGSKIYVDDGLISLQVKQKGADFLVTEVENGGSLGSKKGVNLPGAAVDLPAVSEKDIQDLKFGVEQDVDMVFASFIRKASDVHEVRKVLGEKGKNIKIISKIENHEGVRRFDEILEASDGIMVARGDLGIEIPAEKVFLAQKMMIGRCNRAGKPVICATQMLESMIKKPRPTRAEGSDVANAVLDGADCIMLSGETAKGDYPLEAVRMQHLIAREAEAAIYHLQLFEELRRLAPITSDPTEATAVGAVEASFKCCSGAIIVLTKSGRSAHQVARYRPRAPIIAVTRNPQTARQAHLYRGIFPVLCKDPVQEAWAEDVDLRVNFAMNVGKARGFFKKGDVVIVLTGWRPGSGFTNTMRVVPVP", "test": "qHTS Assay for Activators of Human Muscle Pyruvate Kinase (AID 954; active = well fitted curve in the direction sought with a large enough effect, not every such curve was filed as active)", "how_it_was_run": "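Luminescence from a luciferase ATP-detection/stop reagent reported PKM2 activity. Reactions contained 0.1 nM purified human enzyme, 0.5 mM PEP, 0.1 mM ADP and 7 mM MgCl2 at pH 7.2, run 1 h at RT.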"}, "[11]": {"target": "Alpha-galactosidase A (Homo sapiens) (UniProt P06280)", "sequence (P06280 whole entry, looked up)": "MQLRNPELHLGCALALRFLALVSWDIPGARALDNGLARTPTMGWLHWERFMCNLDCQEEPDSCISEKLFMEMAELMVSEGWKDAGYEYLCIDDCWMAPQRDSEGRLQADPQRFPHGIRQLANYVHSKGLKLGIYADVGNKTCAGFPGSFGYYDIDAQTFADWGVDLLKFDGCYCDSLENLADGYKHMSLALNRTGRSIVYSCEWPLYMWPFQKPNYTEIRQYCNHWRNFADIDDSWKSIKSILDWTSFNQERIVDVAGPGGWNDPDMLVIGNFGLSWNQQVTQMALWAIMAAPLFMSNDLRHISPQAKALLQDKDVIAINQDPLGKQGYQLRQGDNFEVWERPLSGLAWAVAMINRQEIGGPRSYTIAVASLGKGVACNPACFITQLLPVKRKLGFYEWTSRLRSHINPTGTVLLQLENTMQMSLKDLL", "test": "Counterscreen for Glucocerebrosidase Inhibitors: qHTS Assay for Human alpha-Galactosidase at pH 4.5 (AID 992)", "how_it_was_run": "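Enzyme at 2 nM final was combined with compound (0.7 nM to 77 uM) and 80 uM 4-methylumbelliferyl alpha-D-galactopyranoside in 50 mM citric acid, 0.005% Tween-20, pH 4.5. After 20 min at room temperature, fluorescence was read (Ex 365/Em 440 nm); AC50 came from Hill fits.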"}, "[12]": {"target": "alpha-glucosidase (Oryza sativa, rice) (UniProt Q653V4)", "test": "Counterscreen for Glucocerebrosidase Inhibitors: qHTS Assay for Rice alpha-Glucosidase at pH 5.0 (AID 997)", "how_it_was_run": "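Rice alpha-glucosidase (4 nM final) with 400 uM 4-methylumbelliferyl-alpha-D-glucopyranoside in citrate buffer pH 5.0, 20 min at room temperature, stopped at pH 10; fluorescence 365/440 nm, compounds 0.7 nM–77 uM, AC50 from Hill fits.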"}, "[13]": {"test": "qHTS Assay for Lipid Storage Modulators (AID 1519; calls by dose curve)", "settings": "Drosophila S3 cells, BODIPY lipid droplet/cell ratio, laser cytometry, cells loaded with oleic acid", "how_it_was_run": "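Cells seeded at 5,000 per well were treated with compounds over a concentration series and loaded with oleic acid (400 uM, as added). Lipid droplet fluorescence (488 nm excitation, 500-530 nm channel) was read by laser-scanning cytometry and normalized to 20 uM Triacsin C.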"}, "[14]": {"target": "Ubiquitin carboxyl-terminal hydrolase 1 (Homo sapiens) (UniProt O94782)", "test": "Inhibitors of USP1/UAF1: Pilot qHTS (AID 504865);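 also: rhodamine fluorescence freed from ubiquitin-rhodamine substrate followed over time; top concentration of the series differs between compounds; nearly all actives have a fitted effect of over 35% in size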", "how_it_was_run": "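Enzyme-free wells gave the negative control, while test wells held 1nM USP1/UAF1 preincubated with compound for 15 min at room temperature. Ub-Rho at 150nM final started the reaction, and fluorescence at 480/540 nm was recorded kinetically.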"}, "[15]": {"target": "DNA dC->dU-editing enzyme APOBEC-3G (Homo sapiens) (UniProt Q9HC16)", "sequence (Q9HC16 whole entry, looked up)": "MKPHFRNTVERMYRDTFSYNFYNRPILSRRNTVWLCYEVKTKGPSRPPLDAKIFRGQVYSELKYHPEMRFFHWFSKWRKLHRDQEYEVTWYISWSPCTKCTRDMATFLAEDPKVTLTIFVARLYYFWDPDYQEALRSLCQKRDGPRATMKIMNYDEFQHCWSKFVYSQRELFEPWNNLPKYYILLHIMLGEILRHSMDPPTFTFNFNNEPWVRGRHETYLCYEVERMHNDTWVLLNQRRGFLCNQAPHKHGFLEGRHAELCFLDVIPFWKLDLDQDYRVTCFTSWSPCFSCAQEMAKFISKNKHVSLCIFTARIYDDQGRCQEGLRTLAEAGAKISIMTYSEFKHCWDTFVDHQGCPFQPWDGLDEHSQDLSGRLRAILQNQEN", "test": "qHTS for inhibitors of Vif-A3G interactions: Validation (AID 588379)", "how_it_was_run": "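HeLa cells stably expressing Vif and A3G-eYFP, 700 cells/well, incubated overnight at 37 deg C, then exposed to compound overnight at 37 deg C. Inhibition of Vif-mediated degradation read as increased yellow fluorescence (Ex 488/Em 500-530) by laser-scanning cytometry.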"}, "[16]": {"system": "Zika virus NS2B-NS3 protease", "test": "Primary screen GU AMC qHTS for Zika virus inhibitors (AID 1347154); also: nearly all actives have a fitted effect of over 70% in size", "how_it_was_run": "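Unlinked Zika NS2B hydrophilic domain/NS3 protease domain noncovalent complex (25 nM final) in 10 mM Tris-HCl pH 8.0, 0.01% Tween 20, with AMC peptide substrate. Fluorescence (ex 340, em 450 nm) change over 15 min, room temperature; percent inhibition fitted to 4-parameter Hill equation.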"}, "[17]": {"test": "Primary qHTS for small molecule stabilizers of the endoplasmic reticulum resident proteome: Secreted ER Calcium Modulated Protein (SERCaMP) assay (AID 1508630)", "how_it_was_run": "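GLuc-SERCaMP-expressing SH-SY5Y cells, pretreated 16 h with compound, are challenged with thapsigargin to empty ER calcium stores; after 4 h, coelenterazine is added directly to the medium and luminescence is imaged.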"}}, "note": "Several values for one entry are separate records, joined by “and”; a condition that tells them apart may be missing. Identical values can stand only once. Inconclusive results are not listed. A call without a number means that no potency is given here. Activity calls are given as the source filed them. Unless noted, calls follow the shape of the dose curve; as a rule, active = well fitted curve in the direction sought with a large enough effect; inconclusive = small, poorly fitted or top-dose-only effect, or another doubt; inactive = no such curve, though single readings can be large; an effect the other way counts as inactive or inconclusive."}
{"smiles": "O=C(NCCNC[C@@H](O)COc1ccc(O)cc1)N1CCOCC1", "values": [{"measurement": "activity change, negative = inhibition", "setting": "[1]; at 17.2 µM (top of the series)", "result": "-7.17% (inactive)"}, {"measurement": "activity change, negative = inhibition", "setting": "[1]; at 38 µM (top of the series)", "result": "-6.28% (inactive)"}, {"measurement": "Potency", "setting": "[2]", "result": "inactive"}, {"measurement": "activity change, negative = inhibition", "setting": "[3]; at 17.2 µM (top of the series)", "result": "-2.05% (inactive)"}, {"measurement": "activity change, negative = inhibition", "setting": "[3]; at 38 µM (top of the series)", "result": "-2.2% (inactive)"}, {"measurement": "activity, negative = inhibition", "setting": "[4]; at 17.2 µM (top of the series)", "result": "6.36% (inactive)"}, {"measurement": "activity, negative = inhibition", "setting": "[4]; at 38 µM (top of the series)", "result": "-6.64% (inactive)"}, {"measurement": "Potency", "setting": "[5]", "result": "> 46 µM (inactive) and > 20.6 µM (inactive)"}, {"measurement": "Potency", "setting": "[6]", "result": "inactive"}, {"measurement": "outcome", "setting": "[7]", "result": "inactive"}, {"measurement": "Potency", "setting": "[8]", "result": "inactive"}, {"measurement": "Potency", "setting": "[9]", "result": "inactive"}, {"measurement": "outcome", "setting": "[10]", "result": "inactive"}, {"measurement": "outcome", "setting": "[11]", "result": "inactive"}, {"measurement": "outcome", "setting": "[12]", "result": "inactive"}, {"measurement": "activity change, negative = inhibition", "setting": "[13]; at 25.7 µM (top of the series)", "result": "-1.5% (inactive)"}, {"measurement": "activity change, negative = inhibition", "setting": "[13]; at 57.5 µM (top of the series)", "result": "-3.4% (inactive)"}, {"measurement": "max response", "setting": "[13]; measured here: cell count channel max response", "result": "-11.7% and -2.05%"}, {"measurement": "max response", "setting": "[13]; measured here: lipid channel max response", "result": "-12.6% and -5.19%"}, {"measurement": "Potency", "setting": "[14]", "result": "inactive"}, {"measurement": "Potency", "setting": "[15]", "result": "inactive"}, {"measurement": "Potency", "setting": "[16]", "result": "inactive"}, {"measurement": "Potency", "setting": "[17]", "result": "inactive"}]}
{"smiles": "CCCC(=O)NCCc1c(I)[nH]c2ccc(OC)cc12", "values": [{"measurement": "Potency", "setting": "[16]", "result": "inactive"}, {"measurement": "Potency", "setting": "[17]", "result": "inactive"}]}
{"smiles": "CCCN1CCCC(c2cccc(S(C)(=O)=O)c2)C1", "note": "(stereo unspecified)", "values": [{"measurement": "Potency", "setting": "[16]", "result": "inactive"}, {"measurement": "Potency", "setting": "[17]", "result": "inactive"}]}
{"smiles": "CC[C@H](C)[C@H](NC(=O)[C@H](C)NC(=O)[C@H](CC(N)=O)NC(=O)[C@H](CCCCN)NC(=O)[C@H](Cc1ccccc1)NC(=O)[C@H](CC(C)C)NC(=O)[C@@H](NC(=O)[C@@H](NC(=O)[C@H](CC(C)C)NC(=O)[C@@H]1CCCN1C(=O)[C@@H](NC(=O)[C@H](CCC(N)=O)NC(=O)[C@H](CO)NC(=O)[C@H](CCCCN)NC(=O)[C@H](CCC(=O)O)NC(=O)[C@H](CO)NC(=O)[C@@H](NC(=O)[C@H](CCSC)NC(=O)[C@H](Cc1ccccc1)NC(=O)CNC(=O)CNC(=O)[C@@H](N)Cc1ccc(O)cc1)[C@@H](C)O)[C@@H](C)O)C(C)C)[C@@H](C)O)C(=O)N[C@H](C(=O)N[C@@H](CCCCN)C(=O)N[C@@H](CC(N)=O)C(=O)N[C@@H](C)C(=O)N[C@@H](Cc1ccc(O)cc1)C(=O)N[C@@H](CCCCN)C(=O)N[C@@H](CCCCN)C(=O)NCC(=O)N[C@@H](CCC(=O)O)C(=O)O)[C@@H](C)CC", "values": [{"measurement": "activity change, negative = inhibition", "setting": "[16]", "result": "2.8% [at 6.83 µM] (inactive)"}, {"measurement": "activity change, negative = inhibition", "setting": "[17]", "result": "-16.9% [at 3.88 µM] (inactive)"}]}
{"smiles": "CSCC[C@@H](N)C(=O)O", "values": [{"measurement": "Potency", "setting": "[16]", "result": "inactive"}, {"measurement": "Potency", "setting": "[17]", "result": "inactive"}]}
